Data from article PMC5540273 (PLoS ONE, 2017).

The molecules below were run on T1, PIP5K2C.
T1 construct: gene PIP4K2C
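Also: kd values determined as follow-up on hits from a single-replicate KINOMEscan panel screen.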

SMILES	Kd
Nc1nccc(-c2c(-c3ccc(F)cc3)ncn2C2CCN(Cc3ccccc3)CC2)n1 [SB-219980]	93 nM
CC(=O)c1c(C)c2cnc(Nc3ccn(C)n3)nc2n(C2CCCC2)c1=O	110 nM
CS(=O)(=O)Cc1ccc(Nc2nccc(-c3c(-c4cccc(NC(=O)C5CCCCC5)c4)nn4ncccc34)n2)cc1 [GSK350559]	60 nM
